Records with an inconclusive call do not appear. Active and inactive are the calls of the source. The call rests on the fitted dose curve; in most records, active means well fitted curve in the direction sought with a large enough effect; inconclusive means small, poorly fitted or top-dose-only effect, or another doubt; inactive means no such curve, though single readings can be large; an effect the other way counts as inactive or inconclusive.
How the values were obtained:
[1] = Cell Viability - LYMP2-004 (AID 966); further: nearly all actives have a fitted effect of over 65% in size
Procedure, shortened: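 Human lymphoblastoid cells (2500/well) in complete medium were treated with compounds for 24 hr at 37 C, then intracellular ATP was measured by CellTiter-Glo luminescence. AC50 values came from Hill-equation fits of concentration-response data.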

[2] = Cell Viability - LYMP2-005 (AID 967); further: series mostly up to about 92 µM
Procedure, shortened: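 LYMP2-005 human lymphoblastoid cells (2500/well) were treated with compounds for 24 h at 37 C. Intracellular ATP was then measured by CellTiter-Glo luminescence after 30 min at room temperature. AC50 values came from Hill-equation fits of qHTS concentration-response data.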

[3] = Cell Viability - LYMP2-009 (AID 968); further: series mostly up to about 92 µM; nearly all actives have a fitted effect of over 55% in size
[4] = Cell Viability - LYMP2-011 (AID 969); further: nearly all actives have a fitted effect of over 60% in size
Procedure, shortened: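 Human lymphoblastoid cells (2500/well) were plated in complete medium, preincubated 5 hr at 37 C, then exposed to compounds for 24 hr at 37 C. Intracellular ATP was read by CellTiter-Glo luminescence, and AC50 came from Hill-equation concentration-response fits.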

[5] = Cell Viability - LYMP2-013 (AID 970); further: series mostly up to about 92 µM; nearly all actives have a fitted effect of over 55% in size
Procedure, shortened: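 Human lymphoblastoid cells, 2500/well, were preincubated 5 hr at 37 C, then treated with compounds for 24 hr at 37 C in complete medium. Intracellular ATP was read by CellTiter-Glo luminescence; AC50 from Hill-equation fits of concentration-response data.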

[6] = Cell Viability - LYMP2-015 (AID 971); further: nearly all actives have a fitted effect of over 55% in size
Procedure, shortened: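 Human lymphoblastoid cells (2500/well) in complete medium were preincubated 5 hr at 37 C, then compound-treated 24 hr at 37 C. Intracellular ATP was read by CellTiter-Glo luminescence after 30 min at room temperature; AC50 came from Hill-equation concentration-response fits.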

[7] = Cell Viability - LYMP2-017 (AID 972); further: series mostly up to about 92 µM; nearly all actives have a fitted effect of over 55% in size
Procedure, shortened: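 Human lymphoblastoid cells (2500/well) were seeded in complete medium, held 5 hr at 37 C, then exposed to compounds for 24 hr at 37 C. Intracellular ATP was read by CellTiter-Glo luminescence after 30 min at room temperature, with AC50 values from Hill-equation fits.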

[8] = Cell Viability - LYMP2-019 (AID 973); further: nearly all actives have a fitted effect of over 55% in size
Procedure, shortened: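 Human lymphoblastoid cells were seeded at 2500 cells/well, preincubated 5 hr at 37 C, then exposed to compounds for 24 hr at 37 C in complete medium. Intracellular ATP was measured by CellTiter-Glo luminescence; AC50 from Hill fits.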

[9] = Cell Viability - LYMP2-021 (AID 974)
Procedure, shortened: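 Human lymphoblastoid cells (2500/well) were preincubated 5 hr at 37 C, then exposed to compounds for 24 hr at 37 C in complete medium. Intracellular ATP was read by CellTiter-Glo luminescence; AC50 came from Hill-equation fits of concentration-response data.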

[10] = Cell Viability - LYMP2-023 (AID 975)
Procedure, shortened: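 Human lymphoblastoid cells (2500/well) were preincubated 5 hr at 37 C, then exposed to compounds for 24 hr at 37 C in complete medium. Cellular ATP was read by CellTiter-Glo luminescence, and AC50 came from Hill-equation fits.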

[11] = Cell Viability - LYMP2-025 (AID 976); further: series mostly up to about 92 µM
Procedure, shortened: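 Human lymphoblastoid LYMP2-025 cells (2500/well) were pre-incubated 5 hr at 37 C, then treated with compounds for 24 hr at 37 C in complete medium. Viability was read as intracellular ATP by CellTiter-Glo luminescence; AC50 from Hill fits.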

[12] = Cell Viability - LYMP2-002 (AID 977); further: series mostly up to about 92 µM
Procedure, shortened: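 Cytotoxicity is scored as concentration-dependent loss of cellular ATP in a human lymphoblastoid line after 24 hr compound treatment at 37 C. AC50 is obtained by modelling concentration-response data with the Hill equation.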

[13] = Cell Viability - LYMP2-006 (AID 978); further: series mostly up to about 92 µM; nearly all actives have a fitted effect of over 60% in size
Procedure, shortened: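 Potency values are Hill-fit AC50s for decreases in intracellular ATP (CellTiter-Glo luminescence). LYMP2-006 lymphoblastoid cells, 2500 per well, were exposed to compound in complete culture medium for 24 hr at 37 C.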

[14] = Cell Viability - LYMP2-007 (AID 979);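 further: cells exposed to compound for 24 h before reading; nearly all actives have a fitted effect of over 60% in size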
Procedure, shortened: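 Human lymphoblastoid cells (2500/well) were plated in complete medium, incubated 5 hr at 37 C, then exposed to compounds for 24 hr at 37 C. Intracellular ATP was read by CellTiter-Glo luminescence after 30 min at room temperature; AC50 from Hill fits.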

[15] = Cell Viability - LYMP2-008 (AID 980); further: nearly all actives have a fitted effect of over 60% in size
Procedure, shortened: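 Human lymphoblastoid cells (2500/well) were plated, held 5 hr at 37 C, then exposed to compounds for 24 hr at 37 C in complete medium. Intracellular ATP was read by CellTiter-Glo luminescence; AC50 from Hill-fitted concentration-response.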

[16] = Cell Viability - LYMP2-010 (AID 981); further: nearly all actives have a fitted effect of over 55% in size
Procedure, shortened: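 Human lymphoblastoid LYMP2-010 cells (2500/well) were preincubated 5 hr at 37 C, then exposed to compounds for 24 hr at 37 C in complete medium. Intracellular ATP was measured by CellTiter-Glo luminescence after 30 min at room temperature; AC50 from Hill-fitted concentration-response.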

[17] = Cell Viability - LYMP2-012 (AID 982)
[18] = Cell Viability - LYMP2-014 (AID 983); further: series mostly up to about 92 µM; nearly all actives have a fitted effect of over 50% in size
Procedure, shortened: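 Human lymphoblastoid cells (2500/well) were pre-incubated 5 hr at 37 C, then exposed to compounds in complete medium for 24 hr at 37 C. Intracellular ATP was read by CellTiter-Glo luminescence after 30 min at room temperature; AC50 from Hill fits.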

[19] = Cell Viability - LYMP2-016 (AID 984); further: nearly all actives have a fitted effect of over 55% in size
Procedure, shortened: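 Cytotoxicity was scored by luminescent ATP content (CellTiter-Glo) after 24 h compound exposure at 37 C of a human lymphoblastoid line at 2500 cells/well. Concentration-response data were fitted to the Hill equation for AC50.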

[20] = Cell Viability - LYMP2-018 (AID 985);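 further: compound exposure lasted 24 hr at 37 °C; nearly all actives have a fitted effect of over 50% in size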
Procedure, shortened: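 Human lymphoblastoid cells (2500/well) were pre-incubated 5 hr at 37 C, then exposed to compounds for 24 hr at 37 C in complete medium. Viability was read as intracellular ATP by CellTiter-Glo luminescence; AC50 values came from Hill-equation fits.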

Measured: outcome

C=C(C)[C@H]1CC=C(C)C(=O)C1
inactive: all assays above
